Assay [1] is described as follows: TOX21_p53_BLA_p4_viability: Viability Assessment in the Tox21 HCT-116 p53 Agonism Beta-lactamase Assay, Phase 4 (AID 2283597; active = hit-call score of the fitted dose curve at least 0.9, where 1 is the maximum;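 note: hits lower the luminescence signal meaning cytotoxicity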). An outline of the steps:
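Readout: ATP luminescence (CellTiter-Glo), measured 30 min after reagent addition at RT. The reagent followed a 2 h CCF4-AM incubation, and the cells had been exposed to compound for 16 h at 37C.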

The nature of assay [2]: TOX21_p53_BLA_p5_viability: Viability Assessment in the Tox21 HCT-116 p53 Agonism Beta-lactamase Assay, Phase 5 (AID 2283600; active = hit-call score of the fitted dose curve at least 0.9, where 1 is the maximum). In short, it runs like this:
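Workflow: seed 4000 cells per well, wait 5 h, add compounds (DMSO, 217-fold dilution), incubate 16 h, load CCF4-AM 2 h, add CellTiter-Glo, read luminescence after 30 min.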

Assay [3] in a line: CCTE_Shafer_MEA_acute_spike_number: CCTE's Neural Acute Assay for Total Number of Spikes, Shafer Lab (AID 2284008). In short, it runs like this: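 Read-out is the total spike count over 40 min, expressed as percent change from each well's own pre-treatment baseline and fitted in the loss direction against DMSO. Rat cortical neurons were exposed at 0.03-40 uM on DIV 13 or 15.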

Assay [4] in a line: CCTE_Shafer_MEA_acute_firing_rate_mean: CCTE's Neural Acute Assay for Mean Firing Rate, Shafer Lab (AID 2284009).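 Note: analyzed for loss of signal so actives lower firing rate relative to DMSO.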 In short, it runs like this: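 Spontaneous spiking of primary rat cortical networks, DIV 13/15, 37 C. Compound 0.03-40 uM, n ≥3 wells; 40 min baseline vs 40 min treated. Endpoint fitted in loss-of-signal direction against DMSO.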
A short description of assay [5]: CCTE_Harrill_HTTr_Viability_MCF7: CCTE's 6-hour Cell Viability Assessment for the High-Throughput Transcriptomics (HTTr) Platform, in MCF-7 cells cultured in DMEM + 10% fetal bovine serum, Harrill Lab (AID 2284010). An outline of the steps: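 Propidium iodide exclusion, imaged by high-content analysis, gauged viability after a six-hour exposure across eight concentrations. Cells were MCF-7 grown in DMEM with 10% fetal bovine serum; fits run in both directions against DMSO.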

A short description of assay [6]: CCTE_Harrill_HTTr_Apoptosis_MCF7: CCTE's 6-hour Apoptosis Assessment for the High-Throughput Transcriptomics (HTTr) Platform, in MCF-7 cells cultured in DMEM + 10% fetal bovine serum, Harrill Lab (AID 2284011). An outline of the steps:
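MCF-7 (DMEM + 10% FBS), 384-well; 8-pt dilution series, 6 h chemical exposure; caspase-3/7 activation via CellEvent Caspase 3/7 Green, HCI; bidirectional fit vs DMSO.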

A short description of assay [7]: CCTE_Shafer_MEA_acute_burst_number: CCTE's Neural Acute Assay for Single-Electrode Bursts, Shafer Lab (AID 2284013). An outline of the steps: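 Burst totals were derived with adaptive spike detection (8x rms threshold) on filtered signals from rat cortical cultures; change relative to pre-treatment baseline after 40-min compound exposure (0.03-40 uM) was fitted in the negative direction against DMSO.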

Assay [8] can be described thus: CCTE_Shafer_MEA_acute_burst_duration_mean: CCTE's Neural Acute Assay for Mean Burst Duration, Shafer Lab (AID 2284014).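 Note: hits are decreases in mean burst duration relative to DMSO controls.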 In short, it runs like this:
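Acute exposure of mature rat cortical networks (DIV 13 or 15) grown on microelectrode arrays to 0.03-40 uM compound. Mean burst duration compared with the 40-min pre-dose baseline over a 40-min post-dose recording at 37 C.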

Assay [9] is described as follows: CCTE_Shafer_MEA_acute_per_burst_spike_number_mean: CCTE's Neural Acute Assay for Average Number of Spikes Per Burst, Shafer Lab (AID 2284015).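 Note: hits are decreases in mean spikes per burst versus baseline.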 An outline of the steps:
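Read-out: percent change in mean spikes per burst, each well's post-exposure 40-min recording versus its own 40-min baseline. Rat cortical cultures, DIV 13 or 15, compounds 0.03-40 uM; DMSO is negative control, loss-of-signal fitting.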

Assay [10] in a line: CCTE_Shafer_MEA_acute_interburst_interval_mean: CCTE's Neural Acute Assay for Mean Interburst Interval, Shafer Lab (AID 2284016).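 Note: percent change of mean interburst interval versus each well's own pre-dose baseline; curves fitted for decrease in interburst interval relative to DMSO.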 In short, it runs like this:
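Rat cortical cultures, DIV 13/15; 20 min equilibration, 40 min baseline, compound 0.03-40 uM, 40 min re-recording, 37 C. Spikes detected at 8x rms noise (300-5000 Hz band-pass). Endpoint: % change in interburst interval, fitted in loss direction vs DMSO.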

Assay [11] in a line: CCTE_Shafer_MEA_acute_burst_percentage_mean: CCTE's Neural Acute Assay for Percentage of Spikes in a Burst, Shafer Lab (AID 2284017). An outline of the steps: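 Rat cortical cultures, DIV 13/15, 37 C. Spikes detected at 8x rms noise (300-5000 Hz band-pass). Burst spikes/total spikes averaged across electrodes per well; % change post- vs pre-treatment (40 min each), loss-of-signal fit vs DMSO.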

Assay [12] can be described thus: CCTE_Shafer_MEA_acute_burst_percentage_std: CCTE's Neural Acute Assay for Standard Deviation of Burst Percentage, Shafer Lab (AID 2284018).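 Note: fitted in the negative direction so actives lower burst percentage SD.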 In short, it runs like this:
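Primary rat cortical neurons on 16-electrode MEA wells were recorded 40 min at baseline (DIV 13 or 15), then 40 min after compound (0.03-40 uM), at 37 C. Well value is SD across electrodes of spikes-in-bursts/total spikes; endpoint is percent change, DMSO-referenced.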

Assay [13] in a line: CCTE_Shafer_MEA_acute_per_network_burst_electrodes_number_mean: CCTE's Neural Acute Assay for Mean Number of Electrodes in a Network Burst, Shafer Lab (AID 2284021).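 Note: curves fitted for decreases only so hits reduce electrodes per burst.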 An outline of the steps: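 Primary rat cortical networks, mwMEA, 37 C. 20 min stabilization, 40 min baseline, compound 0.03-40 uM, 40 min re-record. Wells need >=10 active electrodes; percent change per well, negative fitting direction.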

A short description of assay [14]: CCTE_Shafer_MEA_acute_network_burst_percentage: CCTE's Neural Acute Assay for Percentage of Network Bursts, Shafer Lab (AID 2284022).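 Note: curves fitted for loss so actives lower network burst percentage.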 In short, it runs like this:
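Readout is the fraction of spikes falling in network bursts, expressed as per-well percent change from a 40-min pre-exposure baseline. Primary rat cortical neurons on MEA were exposed to 0.03-40 uM compound on DIV 13 or 15 and recorded for 40 min at 37 C.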

Assay [15] in a line: CCTE_Shafer_MEA_acute_cross_correlation_area: CCTE's Neural Acute Assay for Area of Cross Correlation, Shafer Lab (AID 2284024).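 Note: rat primary cortical neuron networks on 48-well MEA at DIV 13 or 15 with 40 min exposure; area under pooled inter-electrode spike cross-correlation near zero lag as percent change from own baseline; curves fitted for loss of cross-correlation area so actives lower synchrony.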 An outline of the steps: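 Plates equilibrated 20 min at 37 C, then 40 min baseline was recorded, compound was added (0.03-40 uM), and a further 40 min was recorded. Wells needed ≥10 active electrodes (≥5 spikes/min) on exposure day.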
Assay [16] can be described thus: CCTE_Shafer_MEA_acute_synchrony_index: CCTE's Neural Acute Assay for Synchrony, Shafer Lab (AID 2284027).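 Note: network synchrony index of spontaneous spiking in primary rat cortical neurons on MEAs; fitted for loss of signal so actives lower synchrony relative to DMSO.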 In short, it runs like this: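 The synchrony index is taken as percent change per well between a 40 min baseline and a 40 min recording with compound (0.03–40 uM), at 37C. Rat cortical cultures on multiwell MEAs at DIV 13 or 15, spike threshold 8× rms noise.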

Assay [17] in a line: CCTE_Shafer_MEA_dev_firing_rate_mean: CCTE's Neural Network Formation Assay for Mean Firing Rate, Shafer Lab (AID 2284031).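 Note: curve fitted for loss of firing so AC50 reflects decreased mean firing rate.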 An outline of the steps:
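Spike frequency (spikes/recording length, averaged over active electrodes) was recorded on days 5, 7, 9 and 12 and collapsed to AUC; rat cortical cultures received compound continuously over 12 days of network development.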

Assay [18] can be described thus: CCTE_Shafer_MEA_dev_per_burst_spike_percent: CCTE's Neural Network Formation Assay for Percent of Spikes in a Burst, Shafer Lab (AID 2284032).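 Note: fitted as a decrease in burst spike percentage below DMSO baseline.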 In short, it runs like this:
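Value is trapezoidal AUC over recordings on days 5, 7, 9 and 12 of the well-mean fraction of spikes falling in single-electrode bursts; rat cortical cultures exposed continuously from plating, treatment renewed DIV 5 and 9, fitted downward against DMSO.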

Assay [19] in a line: CCTE_Shafer_MEA_dev_active_electrodes_number: CCTE's Neural Network Formation Assay for Number of Active Electrodes, Shafer Lab (AID 2284040; active = hit-call score of the fitted dose curve at least 0.9, where 1 is the maximum;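 note: potency for loss of active electrodes versus DMSO so lower counts are hits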). In short, it runs like this: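 Counts electrodes per well firing at least 5 spikes/min, recorded on days 5, 7, 9 and 12 in rat cortical cultures dosed continuously from plating (treatment refreshed DIV 5, 9). Value is the area under the curve over recordings, fitted downward relative to DMSO.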

A short description of assay [20]: CCTE_Shafer_MEA_dev_burst_rate: CCTE's Neural Network Formation Assay for Burst Rate, Shafer Lab (AID 2284042).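 Note: potency for loss of burst rate below DMSO control.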 An outline of the steps:
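Cells plated, treated day 0; recorded DIV 5, 7, 9, 12; fed and re-treated DIV 5, 9. Endpoint: bursts per recording time, active-electrode well mean, trapezoidal AUC, fitted in decreasing direction against DMSO baseline.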

Assay [21] can be described thus: CCTE_Shafer_MEA_dev_bursting_electrodes_number: CCTE's Neural Network Formation Assay for Number of Bursting Electrodes, Shafer Lab (AID 2284043; active = hit-call score of the fitted dose curve at least 0.9, where 1 is the maximum;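 note: potency is for loss of bursting electrodes relative to DMSO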). In short, it runs like this:
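Counted: electrodes with burst rate ≥1 per 2 min in each well. Cells: primary rat cortex, 1.5 x 10^5/well, on 16-electrode MEA wells. Exposure: DIV 0–12, compound renewed DIV 5 and 9. Recording days 5, 7, 9, 12; AUC vs DMSO baseline.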

The nature of assay [22]: CCTE_Shafer_MEA_dev_per_burst_interspike_interval: CCTE's Neural Network Formation Assay for Burst Interspike Interval, Shafer Lab (AID 2284044).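 Note: potency for a decrease of within-burst interspike interval below DMSO level.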 In short, it runs like this:
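Neurons from rat cortex plated onto PEI-coated MEA wells with laminin […] at 1.5 x 10^5 cells/well, then treated from day 0. Media and compound fully replaced on DIV 5 and 9. Extracellular spontaneous firing recorded four times; interspike interval per burst summarised as AUC.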

Results filed as inconclusive are left out. A structure can be active in one record and inactive in another. Active and inactive are the calls of the source. Rule for the calls, unless noted: active = hit-call score of the fitted dose curve at least 0.9, where 1 is the maximum; inactive = score below 0.9.

As a reminder, the AC50 is the concentration giving half of the maximal activity seen.

As for `[Cd+2].[Cl-].[Cl-]`, the compound was called inactive in assay [1], in assay [2], in assay [3], in assay [4], in assay [5] and in [6]. The result in [7], in assay [8], in assay [9], in assay [10], in [11] and in [12] was inactive. For the same compound, the compound was classed as inactive in assay [13], in assay [14], in assay [15] and in [16]. The AC50 in assay [2] was 76200 nM (active); in [17], 331 nM (active); in assay [18], 436 nM (active); in [19] it was 315 nM (active); in [20] it was 461 nM (active); in assay [21], 302 nM (active). Also, in assay [22], the AC50 was 630 nM (active).

Source of the values: PubChem BioAssay (EPA / NIEHS).
